ELG1 DNA repair – ELG1-dependent DNA repair inhibition; HEK293T ELG1-luciferase reporter, luminescence, 16 h; DNA damage induced by 5-fluorouridine; Potency, µM (top dose mostly 46.1 µM), for inactives: at the top dose activity change, negative = inhibition, usual class: inhibitors; actives 2.3% (n = 330,000); AID 504467; note: potency is the fitted concentration of half-maximal effect; nearly all actives have a fitted effect of over 55% in size
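5-Fluorouridine DNA damage + compound/DMSO, 2,000 cells/well, 16 h, 37 °C/5% CO2. ONE-Glo, 30 min RT, luminescence. Readout = decrease in reporter signal.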
VP16 counter – inhibits Gal4-VP16 luciferase reporter, ROR gamma counter-screen. AID 2546. actives 3.5% (n = 310,000). Potency, µM (doses to about 53.6 µM), without a hit: at the highest dose activity, negative = inhibition, hits mostly inhibitors. Drosophila S2 Gal4-VP16 UAS-luciferase, luminescence, 20 h;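 note: Gal4-VP16 expression switched on by copper sulfate through the metallothionein promoter; potency is the fitted concentration of half-maximal effect; nearly all actives have a fitted effect of over 50% in size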
RORg inh – blocks mouse ROR gamma transcriptional activity | Drosophila S2 Gal4-RORgamma UAS-luciferase reporter, 20 h | P51450 | Potency, µM (top dose mostly 53.6 µM), for inactives: at the highest dose activity change, negative = inhibition, most hits filed as inhibitors | actives 5.4% (n = 310,000); note: potency is the fitted concentration of half-maximal effect; nearly all actives have a fitted effect of over 60% in size
Target sequence (P51450 whole entry, looked up, the tested form may be a part): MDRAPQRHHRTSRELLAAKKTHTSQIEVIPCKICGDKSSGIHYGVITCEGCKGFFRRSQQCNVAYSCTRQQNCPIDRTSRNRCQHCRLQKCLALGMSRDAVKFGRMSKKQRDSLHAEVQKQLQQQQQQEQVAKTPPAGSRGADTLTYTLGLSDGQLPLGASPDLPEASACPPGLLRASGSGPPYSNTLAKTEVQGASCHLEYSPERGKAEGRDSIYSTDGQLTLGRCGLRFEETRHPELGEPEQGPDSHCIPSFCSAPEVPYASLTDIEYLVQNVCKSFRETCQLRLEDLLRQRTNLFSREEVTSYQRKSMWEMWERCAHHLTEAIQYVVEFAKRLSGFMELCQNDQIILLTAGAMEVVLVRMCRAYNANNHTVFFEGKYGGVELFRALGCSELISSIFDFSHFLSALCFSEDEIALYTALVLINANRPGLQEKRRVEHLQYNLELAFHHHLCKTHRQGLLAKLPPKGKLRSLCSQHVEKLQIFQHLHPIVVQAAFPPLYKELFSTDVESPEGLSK
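Compounds are pin-transferred onto Drosophila Schneider cells expressing a copper-inducible Gal4–ROR gamma transactivation domain fusion. After 1 hr, copper sulfate is added to 700 uM final; luciferase is read 20 hr later.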
DT40 TDP1 no CPT – qHTS for Inhibitors of human tyrosyl-DNA phosphodiesterase 1 (TDP1): qHTS in cells in absence of CPT. Potency, µM (top dose mostly 46.2 µM), inactives show at the highest dose activity change, negative = growth inhibition, usual class: inhibitors. actives 15% (n = 420,000). DT40 Tdp1-/- hTDP1 cells, no CPT, ATP luminescence, 48 h; note: potency is the fitted concentration of half-maximal effect; nearly all actives have a fitted effect of over 55% in size
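No-CPT arm: Tdp1-/-;hTDP1 DT40 cells (400/well) plus compounds, incubated ≥48 hr at 37 °C. Readout CellTiter-Glo luminescence.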
IL1B secr inh – inhibitors of inflammasome signaling (IL-1 beta secretion). THP-1 LPS/ATP IL-1B secretion, AlphaLISA, 16 h; active compounds read low. actives 4.7% (n = 360,000). AID 743279. activity change, % at 57.5 µM; in the data active = activity change below about -50%; inconclusive = mostly about -30% to -49%
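Secreted IL-1B measured by AlphaLISA bead assay after 16 h compound exposure of THP-1 cells; compounds (final up to 57.5 uM) added 1 h before LPS (250 ng/mL) and ATP (1.25 mM) stimulation; lower signal means less secretion.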
TDP1 cell CPT – growth inhibition of DT40 Tdp1-/-;hTDP1 cells with camptothecin (screen for TDP1 inhibitors) | Potency, µM (doses to about 46.2 µM), for the others: at the highest dose activity change, negative = growth inhibition, most hits filed as inhibitors | chicken DT40 Tdp1-/-;hTDP1 cells + 20 nM CPT, ATP luminescence, 48 h | actives 12% (n = 420,000) | AID 686979; note: potency is the fitted concentration of half-maximal effect; nearly all actives have a fitted effect of over 55% in size
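Cell growth measured by CellTiter-Glo luminescence after a minimum 48 h, 37 C compound exposure with 20 nM CPT in Tdp1-knockout DT40 cells stably expressing hTDP1, seeded 400/well; qHTS titration format.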
* marks the source's active call; other numbers are inactive results. Hits are enriched below; roughly 21% of the tested compounds scored in any of these assays. Unless noted, calls come from the whole dose curve; as a rule, active = well fitted curve in the direction sought with a large enough effect; inconclusive = small, poorly fitted or top-dose-only effect, or another doubt; inactive = no such curve, though single readings can be large; an effect the other way counts as inactive or inconclusive. % is set by controls: 0 for no effect and ±100 for the full control effect.

How did OC(c1cccc(Cl)c1)c1nc(/C=C/c2ccccc2)cs1 (stereo unspecified) do in these assays?
DT40 TDP1 no CPT: inconclusive; IL1B secr inh: 24; TDP1 cell CPT: inconclusive

How did COCCCCC(=NOCCN)c1ccc(C(F)(F)F)cc1 do in these assays?
VP16 counter: -2%; RORg inh: -3%; DT40 TDP1 no CPT: 24µM*; TDP1 cell CPT: 13µM*

What do the screens show for `COc1ccccc1C(=O)N1CCN(CCNC(=O)C(=O)Nc2ccc(Br)c(C)c2)CC1`?
ELG1 DNA repair: inconclusive; VP16 counter: -8%; RORg inh: 21%; DT40 TDP1 no CPT: 10µM*; IL1B secr inh: -4; TDP1 cell CPT: inconclusive

How did CCCNC(=S)N1CCC(C(=O)c2ccc(OC)cc2)CC1 do in these assays?
ELG1 DNA repair: -24%; VP16 counter: 0%; RORg inh: 0%; DT40 TDP1 no CPT: 21µM*; IL1B secr inh: -2; TDP1 cell CPT: -27%

Results for CC(C)OCCCN1C(=O)c2[nH]nc(-c3ccccc3O)c2C1c1cccc(Cl)c1 (stereo unspecified) ?
ELG1 DNA repair: inconclusive; VP16 counter: inconclusive; RORg inh: inconclusive; DT40 TDP1 no CPT: 23µM*; IL1B secr inh: inconclusive; TDP1 cell CPT: 18µM*

What do the screens show for `Cc1noc(C)c1COc1ccccc1C(=O)NC(C)c1ccc(Cl)cc1` (stereo unspecified)?
ELG1 DNA repair: 8%; DT40 TDP1 no CPT: inconclusive; IL1B secr inh: 31; TDP1 cell CPT: inconclusive

Results for CCc1cccc(C)c1NC(=O)CSc1nc2c(c(=O)[nH]1)CCC2 ?
DT40 TDP1 no CPT: -17%; TDP1 cell CPT: -22%

Results for COc1ccc(-c2cncnc2-c2ccc(OC)cc2O)cc1 ?
ELG1 DNA repair: 5.8µM*; VP16 counter: -5%; RORg inh: inconclusive; DT40 TDP1 no CPT: inconclusive; IL1B secr inh: -5; TDP1 cell CPT: inconclusive

Results for CCc1nc(N)c(C#N)c(-c2ccccc2OC)c1C ?
ELG1 DNA repair: 1%; VP16 counter: 0%; RORg inh: -24%; DT40 TDP1 no CPT: 1%; IL1B secr inh: 13; TDP1 cell CPT: 13µM*

What do the screens show for `CC1CCN(c2nn3c(=O)c(C(=O)NCc4ccc(Cl)cc4)cnc3s2)CC1`?
DT40 TDP1 no CPT: 4%; TDP1 cell CPT: -6%

Results for CN(C)c1ccc(CN(Cc2ccco2)C(=O)c2ccco2)cc1 ?
ELG1 DNA repair: -2%; VP16 counter: -3%; RORg inh: 28%; DT40 TDP1 no CPT: inconclusive; IL1B secr inh: -28; TDP1 cell CPT: inconclusive

Results for COc1ccc(Cl)cc1NC(=O)Cn1c(=O)n(Cc2nc(C)no2)c(=O)c2ccccc21 ?
DT40 TDP1 no CPT: -18%; TDP1 cell CPT: -3%

Results for O=C1CC(=C(c2ccccc2)c2ccccc2)C(=O)N1CCCCN1CCN(c2cccc(Cl)c2)CC1 ?
ELG1 DNA repair: -8%; VP16 counter: 0%; RORg inh: 19%; DT40 TDP1 no CPT: 18µM*; IL1B secr inh: inconclusive; TDP1 cell CPT: 15µM*
